Drawing on ChEMBL document CHEMBL3433997, “St. Jude Leishmania screening dataset” (2016), this text covers inhibition for 40 compounds.

This assay concerns the target Hexose transporter 1 (Plasmodium falciparum) (UniProt O97467). The experiment in a line: ST_JUDE_LEISH: Cytotoxicity at 2uM final concentration against transgenic Leishmania Mexicana promastigotes LmPfHT that are glucose transport deficient and complemented with the Plasmodium falciparum hexose transporter. Activity is measured by DNA content using SYBR green in vitro. The assay is classed as functional.
In general, inhibition refers to the drop in the measured response relative to a control, in per cent. In the case of `N=c1n(CCN2CCCCC2)c2ccccc2n1CC(O)c1cccc(Br)c1` (stereo not given), the inhibition came to 4.03%. With `O=C(Nc1cc(C(F)(F)F)ccc1N1CCOCC1)C(Cl)(Cl)Cl` the figure was 9.77%; with `COc1ccccc1-c1cccc(CNC2CCN(CC3Cn4c(=O)ccc5ccc(F)c3c54)CC2)c1` (stereo not given), 31.3%. For `CN1CCN(c2ccc(CNc3ccc4ncc(-c5ccc(OC(F)(F)F)cc5)n4n3)cc2)CC1`, the inhibition is -1.23%. With `CC(C)CNc1nc(N)nc2ccc3c(ccn3CC(C)C)c12` the figure was -0.47%; with `N#CCCN1CCN(Cc2cccc(-c3ccc(-c4nc5ccccc5[nH]4)cc3)c2)CC1`, 3.22%. With `O=C(Nc1ccc(OC2CCN(Cc3ccccc3)CC2)c(Cl)c1)c1ccco1` the figure was 10.1%. The figure for `Cc1cc(N(C)C)nc(Nc2ccc(NC(=O)CCc3ccccc3)cc2)n1` is 6.42%; for `Fc1ccc2[nH]ccc(=NN=Cc3ccccc3Cl)c2c1` it is 0.73%; for `c1cc(CN2CCCCC2)cc(-c2ccc(-c3nc4ccccc4[nH]3)cc2)c1` it is 2.76%. Regarding `CCCCCCOc1ccc(C(=O)NCCCC2CCCN(CCCCCNC(=O)C=Cc3ccc(Cl)c(Cl)c3)C2)cc1` (stereo not given), the inhibition came out at 0.51%. With `COc1ccccc1CN1CCC(NC(=O)c2ccc(-c3ccc(N(C)C)cc3)s2)CC1` the figure was 12.6%. With `CN1CCCN(Cc2ccc(-c3ccc(NC(=O)c4ccc(Cl)cc4)cc3)cc2)CC1` the figure was 50%.

As to `Fc1cc(Cl)ccc1Nc1ccnc2cc(-c3ccc(CN4CCCCC4)o3)ccc12`, the inhibition was 1.59%.

Consider `CN(C)CCCOC(=O)c1cc2cc(-c3ccccc3)ccc2n1S(=O)(=O)Cc1ccccc1`, for which the inhibition is 10.6%. With `Nc1nc(N)c2c(Oc3cccnc3)cccc2n1` the figure was -1.61%; with `CC(C)(C)SC1SC(SC(C)(C)C)C(OC(=O)c2ccccc2)C(OC(=O)c2ccccc2)C1OC(=O)c1ccccc1` (stereo not given), -0.69%. For `N=C(N)Nc1nccc(NCc2ccccc2)n1`, the inhibition is -0.68%. As to `COc1ccc2nccc([C@@H](O)CN3CCC(NCc4ccc5nsnc5c4)CC3)c2c1`, the inhibition is -1.13%. With `CN(/N=C/C=C/c1ccc(Cl)cc1)c1nc(NCCc2ccc(O)cc2)nc(N2CCNCC2)n1` the figure was 0.71%; with `CC(C)c1ccc(NC(=O)c2ccc(C(=O)NC3CCN(CC4CCCCC4)C3)cc2)cc1` (stereo not given), 4.18%. With `N=C(N)NCC=C(c1ccccc1)c1ccccc1` the figure was 5.26%; with `CCC1CCc2cc(N)cc(-c3nc4c(c(C)nn4CC)c(=O)[nH]3)c2O1` (stereo not given), 4.15%. With `CN(C)Cc1ccc(-c2ccc3c(Nc4ccc(Oc5ccccn5)cc4)ccnc3c2)o1` the figure was 4.31%.

Turning to `Cc1cc(C(=O)CN2C(=O)NC3(CCCc4ccccc43)C2=O)c(C)n1Cc1ccc(F)cc1` (stereo not given), the inhibition was determined as 2.54%. On to `CN1CCC(NCc2ccc(-c3ccc(S(=O)(=O)NCc4ccccc4)s3)cc2)CC1`, for which the inhibition was determined as 6.78%. With `C[C@H](NC(=O)c1c(CN2CCC(NC(=O)CC(C)(C)C)CC2)c(-c2cccs2)nc2ccccc12)C1CCCCC1` the figure was 1.16%; with `COCCOc1cccc(CN2CCC(c3cc4nc(C)cc(C(F)(F)F)n4n3)C2)c1` (stereo not given), 4.65%; with `O=C(NCCc1ccccc1)N(Cc1ccccc1-c1cccc(CNC2CCCC2)c1)C1CCN(Cc2ccccc2)CC1`, 4.49%. With `COc1ccc(-c2csc3nc(C)nc(Cl)c23)cc1OC` the figure was 0.48%; with `CCCc1cc(Cc2cnc(N)nc2N)cc2c1OC(C)C2C` (stereo not given), 8.61%. In the case of `COc1ccc(-c2cccc(NC(=O)c3cccc(C#N)c3)c2)cc1CN(C)CCN(C)C`, the inhibition was found to be 1.39%. The figure for `CCNCc1cccc(-c2ccc3ccnc(N)c3c2)c1` is 3.12%. With `COc1c(C)cc(I)cc1CNCCCNc1cc(=O)c2ccccc2[nH]1` the figure was -0.66%.

Turning to `CCN(CC)CCCNC(=O)/C(=C/C=C/c1cc2cc(Cl)c(Cl)cc2[nH]1)OC`, the inhibition is 11.3%. For `COc1ccc2nc3cc(Cl)ccc3c(N)c2c1`, the inhibition is 10%. With `CCOC(=O)C(NC(=O)Cc1ccccc1)C(C)C` (stereo not given) the figure was -2.35%. The figure for `CC(C)(C)OC(=O)N[C@@H](Cc1ccccc1)C(=O)Nc1cccc(-c2cccc(NC(=O)[C@H](Cc3ccccc3)NC(=O)OC(C)(C)C)c2)c1` is 0.21%; for `Cc1ccc(C)c(CN2CCC(CNC(=O)c3cc4ccc5cccnc5c4[nH]3)CC2)c1` it is -0.66%. The figure for `Cc1cc(N/N=C/c2ccccc2[N+](=O)[O-])c2cc(F)ccc2n1` is 1.95%.
